From PubChem BioAssay (NCATS) come the findings set out here.

Several values for one entry are separate records, joined by “and”; a condition that tells them apart may be missing. Equal values may be shown once. Values without a mark were called inactive. Activity calls are given as the source filed them. How the calls were made is not given here.
Potency means the concentration at half of the fitted maximal effect.

The experiment can be described thus: Immunotoxin (HA22) sensitization/mitigation study. Vehicle arm (PBS) (AID 1159510). As to conditions: cancer cells viability with PBS vehicle (HA22 study); series mostly up to 46.1 µM; viability (% of control): at the top concentration.
For `CCOc1cc2ncc(C#N)c(Nc3ccc(F)c(Cl)c3)c2cc1NC(=O)C=CCN(C)C`, the Potency is 4.69 µM (active).

As for `CC(C)c1ccccc1Cc1cc(C(=O)Nc2ccc(S(=O)(=O)c3ccccc3C(C)(C)C)cc2)c(O)c(O)c1O`, the Potency is 0.743 µM (active).

On to `O=C1[C@H](Cc2ccc(O)cc2)N2C(=O)CCN(C(=O)NCc3ccccc3)[C@H]2CN1Cc1cccc2ccccc12`, for which the Potency is 6.62 µM (active).

With `NC(=O)c1ccc(-c2nc(-c3ccc4c(c3)OCCO4)c(-c3ccccn3)[nH]2)cc1`, the Potency was 20.9 µM (active).

Take `Cc1ccc2c(c1)C(=O)[C@@]1(O)CCN(c3ccccc3)C1=N2`: the “viability (% of control)” value is 83.1%.

In the case of `O=C(NCCCNc1nc(Nc2cccc(NC(=O)N3CCCC3)c2)ncc1I)c1cccs1`, the Potency is 11.8 µM (active) and 3.32 µM (active).

In the case of `COc1ccc2c(c1)CC[C@@H](CN(C)CC(=O)O)[C@H]2c1ccccc1`, the “viability (% of control)” value was 106%.

For `CC(=O)Nc1sc2c(c1-c1nc3ccccc3s1)CNC2`, the Potency was 16.6 µM (active).

For `CCCCCCCCCCCCCCCCCCOP(=O)([O-])OC1CC[N+](C)(C)CC1`, the “viability (% of control)” value is 91.9% [at 29.8 µM].

On to `CC=C1NC(=O)[C@H]2CSSCCC=C[C@H](CC(=O)N[C@H](C(C)C)C(=O)N2)OC(=O)[C@H](C(C)C)NC1=O`, for which the Potency was 0.0017 µM (active).

For the compound `CN(C)CC=CC(=O)Nc1cc2c(Nc3ccc(F)c(Cl)c3)ncnc2cc1O[C@H]1CCOC1`, the Potency is 1.48 µM (active).

For `Cn1cc(-c2ccc3nnc(Sc4ccc5ncccc5c4)n3n2)cn1`, the “viability (% of control)” value was 108%.

In the case of `Cc1c(C(=O)Nc2ccc(N3C[C@@H](C)O[C@@H](C)C3)nc2)cccc1-c1ccc(OC(F)(F)F)cc1`, the Potency was 20.9 µM (active).

Regarding `C[C@@H](O[C@H]1OCCN(Cc2n[nH]c(=O)[nH]2)[C@@H]1c1ccc(F)cc1)c1cc(C(F)(F)F)cc(C(F)(F)F)c1`, the Potency is 14.8 µM (active).

As for `COc1cc2c(cc1OC)CC(=O)N(CCCN(C)C[C@H]1Cc3cc(OC)c(OC)cc31)CC2`, the “viability (% of control)” value was 90.5%.

As to `CC(NCc1ccc2c(c1)nc(NC(=O)c1ccc(-c3cn[nH]c3)s1)n2CC(C)(C)O)C(C)(C)C` (stereo not given), the Potency was 0.0469 µM (active).

Regarding `CNC(=O)c1cc(Oc2ccc(NC(=O)Nc3ccc(Cl)c(C(F)(F)F)c3)c(F)c2)ccn1`, the Potency was 20.9 µM (active).

`CC(C)C[C@@H](C(=O)N[C@H](C(=O)OC1CCCC1)c1ccccc1)[C@H](O)C(=O)NO`: the Potency is 23.5 µM (active).

As to `COc1cc2ncn(-c3cc(OCc4ccccc4C(F)(F)F)c(C(N)=O)s3)c2cc1OC`, the Potency was 0.296 µM (active).

In the case of `C=CC(=O)Nc1cc2c(Nc3ccc(F)c(Cl)c3)ncnc2cc1C#CC(C)(C)N1CCN(C)CC1`, the Potency was 0.833 µM (active).

As to `Cc1ccc(C(=O)N(CCCN)[C@@H](c2nc3cc(Cl)ccc3c(=O)n2Cc2ccccc2)C(C)C)cc1`, the Potency was 0.0037 µM (active).

Turning to `CC(=O)OCC(=O)[C@@]1(O)[C@H](C)C[C@H]2[C@@H]3C=C(C)C4=Cc5c(cnn5-c5ccccc5)C[C@]4(C)[C@@H]3[C@@H](O)C[C@@]21C`, the Potency was 1.32 µM (active).

As for `COc1cc(Nc2ncc(F)c(Nc3ccc4c(n3)NC(=O)C(C)(C)O4)n2)cc(OC)c1OC`, the Potency is 18.7 µM (active).

As to `Cc1cnc(Nc2ccc(F)cc2Cl)nc1-c1c[nH]c(C(=O)N[C@H](CO)c2cccc(Cl)c2)c1`, the Potency is 23.5 µM (active).

With `CCC(=O)N1CCN(c2ccc(-n3c(=O)ccc4cnc5ccc(-c6cnc7ccccc7c6)cc5c43)cc2C(F)(F)F)CC1`, the Potency is 4.18 µM (active).
